# From PubChem BioAssay (Tox21)
# Inconclusive results are not listed. Entries that show only a call come without a potency. More than one record can exist for a structure, and the calls need not agree. Active and inactive are the calls of the source. Unless noted, calls come from the whole dose curve; as a rule, active = well fitted curve in the direction sought with a large enough effect in the repeat runs; inconclusive = weak or mixed curves; inactive = no such curve, though single readings can be large; an effect the other way counts as inactive or inconclusive.
# Assays:
# [1] = molecular target: Peroxisome proliferator-activated receptor gamma (Homo sapiens) (UniProt P37231); test: qHTS assay to identify small molecule antagonists of the peroxisome proliferator-activated receptor gamma (PPARg) signaling pathway (AID 743191; calls by dose curve; note: series mostly up to about 63 µM; nearly all actives have a fitted effect of over 30% in size)
# How it was run: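 GeneBLAzer PPARg UAS-bla HEK293H cells carrying a UAS-driven beta-lactamase reporter were plated at 3000 cells/well, preincubated 5 h at 37C, then given compound for 17 h at 37C; LiveBLAzer B/G FRET substrate was read after 1 h at room temperature.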
# [2] = qHTS assay to identify small molecule antagonists of the peroxisome proliferator-activated receptor gamma (PPARg) signaling pathway - cell viability counter screen (AID 743194); note: nearly all actives have a fitted effect of over 55% in size
# How it was run: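 PPARg-UAS-bla HEK293H cells were plated, rested 5 h at 37 C, then treated with compounds plus rosiglitazone (50 nM final) for 17 h at 37 C; viability was then read by CellTiter-Glo luminescence after 30 min at room temperature.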
# [3] = qHTS assay for small molecule agonists of the antioxidant response element (ARE) signaling pathway (AID 743202; active = well fitted activation curve with a large enough effect in the signal ratio in the repeat runs, not every such curve was filed as active; the % refers to the signal ratio; note: potency is the fitted concentration of half-maximal effect)
# How it was run: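 Read-out: LiveBLAzer B/G FRET substrate fluorescence after 2 h at room temperature, following 16 h compound treatment at 37 C of HepG2 cells carrying an ARE-driven beta-lactamase reporter.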
# [4] = qHTS assay for small molecule agonists of the antioxidant response element (ARE) signaling pathway - cell viability counter screen (AID 743203; calls by dose curve; note: nearly all actives have a fitted effect of over 55% in size)
# How it was run: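 ARE-bla HepG2 cells were plated, rested 5 h at 37C/5% CO2, then exposed to compounds in DMSO for 16 h. Viability was read as CellTiter-Glo luminescence after 30 min at room temperature, in the same wells as the ARE screen.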
# [5] = qHTS assay for small molecule activators of the heat shock response signaling pathway - cell viability counter screen (AID 743209); note: nearly all actives have a fitted effect of over 50% in size
# How it was run: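 HSE-bla HeLa cells plated overnight, then exposed to Tox21 compounds (23 nL in DMSO) for 5 h at 37 C. After the bla reporter read, CellTiter-Glo was added in the same wells and luminescence read after 30 min at room temperature.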
# [6] = qHTS assay for small molecule activators of the heat shock response signaling pathway (AID 743210; active = well fitted activation curve with a large enough effect in the signal ratio in the repeat runs, with a control signal flat, not every such curve was filed as active; the % refers to the signal ratio; note: series mostly up to about 63 µM)
# How it was run: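 HSE-bla HeLa cells (beta-lactamase reporter under heat shock response elements) were exposed to compounds for 5 h at 37 C, then loaded with LiveBLAzer B/G FRET substrate for 2.5 h at room temperature before fluorescence reading.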
# [7] = qHTS assay to identify small molecule agonists of the peroxisome proliferator-activated receptor delta (PPARd) signaling pathway - cell viability counter screen (AID 743211); note: nearly all actives have a fitted effect of over 55% in size
# How it was run: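 In the same wells used for beta-lactamase reporter measurement, cytotoxicity is scored by CellTiter-Glo. HEK293H PPARd-bla cells receive compound for 17 h at 37C following a 5 h settling period.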
# [8] = molecular target: Estrogen receptor (Homo sapiens) (UniProt P03372); test: qHTS assay to identify small molecule antagonists of the estrogen receptor alpha (ER-alpha) signaling pathway (AID 743069; active = well fitted curve in the direction sought with a large enough effect in the signal ratio in the repeat runs, not every such curve was filed as active; the % refers to the signal ratio)
# How it was run: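 HEK293 cells stably carrying an ER-alpha-UAS-bla beta-lactamase reporter were pre-cultured overnight in 2% charcoal-stripped FBS medium. Test compounds in DMSO were added together with 17beta-estradiol for 18 hr at 37C. Read-out was fluorescence after 2 hr with LiveBLAzer B/G FRET substrate at room temperature.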
# [9] = molecular target: Estrogen receptor (Homo sapiens) (UniProt P03372); test: qHTS assay to identify small molecule agonists of the estrogen receptor alpha (ER-alpha) signaling pathway (AID 743075; calls by dose curve)
# [10] = molecular target: Estrogen receptor (Homo sapiens) (UniProt P03372); test: qHTS assay to identify small molecule agonists of the estrogen receptor alpha (ER-alpha) signaling pathway using the BG1 cell line (AID 743079); note: nearly all actives have a fitted effect of over 20% in size; note: potency is the fitted concentration of half-maximal effect
# [11] = qHTS assay to identify small molecule antagonists of the estrogen receptor alpha (ER-alpha) signaling pathway using the BG1 cell line (AID 743080; calls by dose curve;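 note: BG1 cells stimulated with 17beta-estradiol alongside compound; series mostly up to about 70 µM; nearly all actives have a fitted effect of over 25% in size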)
# How it was run: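 Quantitative HTS on the Tox21 10K library: BG1 cells with endogenous ER-alpha and ERE-luciferase reporter, 17beta-estradiol stimulation, 21.5 h compound exposure, luminescence endpoint with parallel fluorescence cytotoxicity counter-read.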
# [12] = qHTS assay to identify small molecule antagonists of the estrogen receptor alpha (ER-alpha) signaling pathway using the BG1 cell line - cell viability counter screen (AID 743081);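 note: compound given together with 17beta-estradiol as the ER stimulus; series mostly up to about 70 µM; nearly all actives have a fitted effect of over 45% in size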
# [13] = molecular target: Aromatase (Homo sapiens) (UniProt P11511); test: qHTS assay to identify aromatase inhibitors (AID 743083); note: series mostly up to about 70 µM; nearly all actives have a fitted effect of over 55% in size
# [14] = qHTS assay to identify aromatase inhibitors - cell viability counter screen (AID 743084)
# [15] = molecular target: Aryl hydrocarbon receptor (Homo sapiens) (UniProt P35869); test: qHTS assay to identify small molecule that activate the aryl hydrocarbon receptor (AhR) signaling pathway (AID 743085);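 note: HG2L7.5c1 human HepG2 liver cells with stably integrated DRE-driven firefly reporter; series mostly up to about 70 µM; nearly all actives have a fitted effect of over 15% in size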
# How it was run: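 Stably transfected human liver carcinoma cells (HG2L7.5c1; 20 DRE-firefly luciferase) were incubated 5 h, dosed, and kept 24 h at 37C. Agonism was scored from increased luciferase luminescence.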
# [16] = qHTS assay to identify small molecule that activate the aryl hydrocarbon receptor (AhR) signaling pathway - cell viability counter screen (AID 743086);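 note: HepG2 liver cells carrying the AhR DRE luciferase reporter; series mostly up to about 70 µM; nearly all actives have a fitted effect of over 45% in size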
# How it was run: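 HepG2-AhR-luc (HG2L7.5c1) cells, 4000/well, were preincubated 5 h at 37C, exposed to compound in qHTS format for 24 hr at 37C, then given CellTiter-Fluor for 30 min; viability was read as fluorescence in the reporter wells.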
# [17] = molecular target: Peroxisome proliferator-activated receptor gamma (Homo sapiens) (UniProt P37231); test: qHTS assay to identify small molecule agonists of the peroxisome proliferator-activated receptor gamma (PPARg) signaling pathway (AID 743094; active = well fitted activation curve with a large enough effect in the signal ratio in the repeat runs, not every such curve was filed as active; the % refers to the signal ratio)
# How it was run: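 GeneBLAzer PPARg UAS-bla HEK293H cells were plated, rested 5 h, then exposed to compounds for 17 h at 37C. Beta-lactamase activity was read by LiveBLAzer B/G FRET substrate fluorescence after 1 h at room temperature.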
# [18] = qHTS assay to identify small molecule antagonists of the estrogen receptor alpha (ER-alpha) signaling pathway - cell viability counter screen (AID 743074; calls by dose curve; note: nearly all actives have a fitted effect of over 45% in size)
# Chain of Aromatase (Homo sapiens) (P11511 whole entry, looked up): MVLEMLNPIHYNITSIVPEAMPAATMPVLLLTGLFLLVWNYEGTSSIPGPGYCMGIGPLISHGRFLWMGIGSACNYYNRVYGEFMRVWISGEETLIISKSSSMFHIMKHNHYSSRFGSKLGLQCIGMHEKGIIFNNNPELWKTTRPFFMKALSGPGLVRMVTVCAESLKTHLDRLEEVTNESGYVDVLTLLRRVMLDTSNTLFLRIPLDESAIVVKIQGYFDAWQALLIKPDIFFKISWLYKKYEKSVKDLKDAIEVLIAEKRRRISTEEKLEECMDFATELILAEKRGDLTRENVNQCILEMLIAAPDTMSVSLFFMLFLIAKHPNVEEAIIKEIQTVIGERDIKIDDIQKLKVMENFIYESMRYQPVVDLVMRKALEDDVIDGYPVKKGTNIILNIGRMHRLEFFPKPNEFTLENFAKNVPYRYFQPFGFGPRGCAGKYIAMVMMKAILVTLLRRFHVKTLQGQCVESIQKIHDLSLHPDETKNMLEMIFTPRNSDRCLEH
# Chain of Estrogen receptor (Homo sapiens) (P03372 whole entry, looked up): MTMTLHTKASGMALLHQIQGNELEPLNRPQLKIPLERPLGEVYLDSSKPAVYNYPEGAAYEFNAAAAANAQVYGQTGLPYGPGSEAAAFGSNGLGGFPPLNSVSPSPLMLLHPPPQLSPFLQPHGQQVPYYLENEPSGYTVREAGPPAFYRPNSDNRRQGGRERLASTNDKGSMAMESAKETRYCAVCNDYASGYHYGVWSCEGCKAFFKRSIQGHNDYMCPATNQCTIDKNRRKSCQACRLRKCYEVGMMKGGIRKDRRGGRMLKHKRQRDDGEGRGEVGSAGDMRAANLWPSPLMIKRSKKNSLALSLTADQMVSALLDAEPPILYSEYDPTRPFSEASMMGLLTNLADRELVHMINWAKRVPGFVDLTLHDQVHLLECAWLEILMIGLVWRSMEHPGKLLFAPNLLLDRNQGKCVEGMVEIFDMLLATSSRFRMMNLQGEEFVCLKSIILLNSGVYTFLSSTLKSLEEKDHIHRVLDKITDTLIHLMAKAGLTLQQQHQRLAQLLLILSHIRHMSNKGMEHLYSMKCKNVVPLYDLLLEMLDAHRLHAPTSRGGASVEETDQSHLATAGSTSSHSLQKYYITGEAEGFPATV
# Chain of Aryl hydrocarbon receptor (Homo sapiens) (P35869 whole entry, looked up): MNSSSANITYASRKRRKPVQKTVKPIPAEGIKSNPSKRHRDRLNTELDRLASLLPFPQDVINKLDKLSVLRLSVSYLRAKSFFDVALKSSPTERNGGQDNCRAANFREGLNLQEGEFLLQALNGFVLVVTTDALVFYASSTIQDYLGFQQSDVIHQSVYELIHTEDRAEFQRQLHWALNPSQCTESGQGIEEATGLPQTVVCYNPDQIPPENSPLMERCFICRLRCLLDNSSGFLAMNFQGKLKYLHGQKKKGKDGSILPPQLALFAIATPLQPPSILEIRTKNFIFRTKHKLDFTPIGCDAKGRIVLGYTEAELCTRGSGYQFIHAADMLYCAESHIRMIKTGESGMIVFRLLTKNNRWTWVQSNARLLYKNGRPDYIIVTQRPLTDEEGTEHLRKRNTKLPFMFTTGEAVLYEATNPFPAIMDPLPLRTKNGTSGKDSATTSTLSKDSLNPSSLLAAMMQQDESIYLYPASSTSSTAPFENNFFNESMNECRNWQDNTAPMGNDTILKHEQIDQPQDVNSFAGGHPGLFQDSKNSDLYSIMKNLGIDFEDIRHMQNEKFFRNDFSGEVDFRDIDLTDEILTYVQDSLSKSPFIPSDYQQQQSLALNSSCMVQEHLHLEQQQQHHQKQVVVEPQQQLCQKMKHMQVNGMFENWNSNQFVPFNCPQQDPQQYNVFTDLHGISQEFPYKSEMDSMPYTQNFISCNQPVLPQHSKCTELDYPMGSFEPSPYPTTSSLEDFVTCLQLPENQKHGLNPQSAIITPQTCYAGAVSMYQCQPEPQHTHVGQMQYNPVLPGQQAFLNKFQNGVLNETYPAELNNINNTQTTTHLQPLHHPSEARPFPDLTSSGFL
# Chain of Peroxisome proliferator-activated receptor gamma (Homo sapiens) (P37231 whole entry, looked up): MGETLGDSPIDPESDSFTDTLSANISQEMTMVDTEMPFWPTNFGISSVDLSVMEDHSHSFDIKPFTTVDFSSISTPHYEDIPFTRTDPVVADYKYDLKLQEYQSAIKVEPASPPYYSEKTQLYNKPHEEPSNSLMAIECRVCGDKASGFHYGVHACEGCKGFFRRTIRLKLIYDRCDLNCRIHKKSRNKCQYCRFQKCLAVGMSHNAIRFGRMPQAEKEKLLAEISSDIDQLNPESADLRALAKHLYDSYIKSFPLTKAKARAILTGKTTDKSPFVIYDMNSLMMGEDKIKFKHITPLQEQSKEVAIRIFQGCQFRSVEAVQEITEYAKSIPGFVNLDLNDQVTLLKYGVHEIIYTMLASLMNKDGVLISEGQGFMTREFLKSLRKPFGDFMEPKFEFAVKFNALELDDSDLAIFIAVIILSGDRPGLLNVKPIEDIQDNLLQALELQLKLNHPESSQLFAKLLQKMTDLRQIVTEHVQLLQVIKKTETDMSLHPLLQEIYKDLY
Compound,outcome [1],outcome [2],Potency [3],outcome [4],Potency [5],outcome [6],outcome [7],outcome [8],Potency [9],Potency [10],Potency [11],outcome [12],Potency [13],outcome [14],Potency [15],outcome [16],outcome [17],Potency [18]
CCCCC(O)/C=C(C)/C=C/C=C/C(=O)N1CCCC1=O (stereo unspecified),inactive,inactive,inactive,inactive,inactive,inactive,inactive,–,–,–,–,–,–,–,–,–,–,–
CCCCC(CC)COC(=O)CC#N (stereo unspecified),inactive,inactive,inactive,–,inactive,inactive,inactive,inactive,inactive,inactive,inactive,inactive,inactive,inactive,inactive,inactive,inactive,–
COC(=O)c1ccc(NC(C)=O)cc1OC,inactive,inactive,inactive,inactive,inactive,inactive,inactive,–,–,–,–,–,–,–,–,–,–,–
O=CN1CCCCC1,inactive,inactive,inactive,–,inactive,inactive,inactive,inactive,inactive,inactive,–,inactive,inactive,inactive,inactive,–,inactive,inactive
N#Cc1cc(NC(=O)C(=O)O)c(Cl)c(NC(=O)C(=O)O)c1,inactive,inactive,inactive,inactive,–,inactive,–,–,–,–,–,–,–,–,–,–,–,–
O=C1CCCc2c(O)cccc21,inactive,inactive,–,inactive,–,inactive,–,–,–,–,–,–,–,–,–,–,–,–
CC(=O)OCC(=O)[C@@]1(O)CC[C@H]2[C@@H]3CCC4=CC(=O)C=C[C@]4(C)[C@H]3[C@@H](O)C[C@@]21C,–,inactive,inactive,inactive,–,–,inactive,–,–,11.9 µM (active),–,inactive,inactive,inactive,–,inactive,–,inactive
CCCCC(CC)CCC(CC(C)C)OS(=O)(=O)O (stereo unspecified),inactive,inactive,–,inactive,–,inactive,inactive,inactive,inactive,8.41 µM (active) and inactive,–,inactive,inactive,inactive,inactive,inactive,inactive,inactive
CCCc1ncc(C(=O)O)s1,inactive,inactive,inactive,–,inactive,–,inactive,–,–,–,–,–,–,–,–,–,–,–
CCN1CCN(C(=O)N[C@@H](C(=O)N[C@@H]2C(=O)N3C(C(=O)O)=C(CSc4nnnn4C)CS[C@H]23)c2ccc(O)cc2)C(=O)C1=O,inactive,inactive,–,inactive,–,inactive,inactive,inactive,inactive,inactive,–,inactive,inactive,inactive,–,inactive,–,inactive
Clc1ccc2c(c1)Nc1ccccc1S2,–,–,29.8 µM (active),inactive,inactive,inactive,inactive,–,–,–,–,–,–,–,–,–,–,–
CC(C)(C)NCC(O)COc1cccc2c1CCC(=O)N2 (stereo unspecified),inactive,inactive,inactive,–,inactive,inactive,inactive,–,–,–,–,inactive,inactive,–,inactive,inactive,inactive,inactive
CC(C)C(=O)Nc1cccc(C2CN3CCSC3=N2)c1 (stereo unspecified),–,–,–,inactive,inactive,inactive,inactive,–,–,–,–,–,–,–,–,–,–,–
O=c1[nH]c(=O)c2cn[nH]c2[nH]1,inactive,inactive,inactive,inactive,inactive,inactive,–,–,–,–,–,inactive,inactive,inactive,inactive,inactive,inactive,inactive
COc1cc(S(N)(=O)=O)cc(C(=O)O)c1OC,inactive,inactive,inactive,inactive,inactive,inactive,–,–,–,–,–,–,–,–,–,–,–,–
CCCCN1C(=O)c2ccccc2C1=O,–,inactive,inactive,inactive,inactive,inactive,–,inactive,inactive,inactive,–,inactive,inactive,inactive,inactive,inactive,–,inactive

Compound,outcome [1],outcome [2],Potency [3],outcome [4],Potency [5],outcome [6],outcome [7],outcome [8],Potency [9],Potency [10],Potency [11],outcome [12],Potency [13],outcome [14],Potency [15],outcome [16],outcome [17],Potency [18]
CNC(=O)c1c(I)c(NC(C)=O)c(I)c(C(=O)O)c1I,–,inactive,inactive,inactive,inactive,inactive,–,–,–,–,–,–,–,–,–,–,–,–
C[C@H]1COc2c(C3(N)CC3)c(F)cc3c(=O)c(C(=O)O)cn1c23,inactive,–,inactive,inactive,inactive,inactive,–,–,–,–,–,inactive,inactive,inactive,inactive,–,inactive,inactive
CCCC[O][Al]([O]CCCC)[O]CCCC,inactive,inactive,inactive,–,inactive,–,inactive,–,–,–,–,inactive,inactive,inactive,inactive,inactive,inactive,inactive
CC(=O)c1ccc(O)c(C(N)=O)c1,inactive,inactive,inactive,inactive,inactive,inactive,–,–,–,–,–,–,–,–,–,–,–,–
C[C@]12C=CC(=O)C=C1[C@@H](F)C[C@@H]1[C@@H]2[C@@H](O)C[C@@]2(C)[C@H]1CC[C@]2(O)C(=O)CO,inactive,–,inactive,inactive,–,–,inactive,–,inactive,–,–,inactive,inactive,inactive,–,inactive,inactive,inactive
CC(C)c1cc(C(C)C)cc(C(C)C)c1,–,inactive,inactive,inactive,inactive,inactive,inactive,inactive,inactive,inactive,–,inactive,inactive,inactive,inactive,–,inactive,inactive
COC(=O)c1cc(Cl)c(NC(C)=O)cc1OC,inactive,inactive,inactive,inactive,inactive,inactive,–,–,–,–,–,–,–,–,–,–,–,–
COc1ccccc1N1CCN(CC(O)COc2cc(OC)c(OC)c(OC)c2)CC1 (stereo unspecified),inactive,inactive,–,inactive,inactive,–,inactive,–,–,–,–,–,–,–,–,–,–,–
BrCCOc1ccccc1,inactive,inactive,inactive,inactive,inactive,–,inactive,inactive,inactive,inactive,inactive,inactive,inactive,inactive,inactive,–,inactive,inactive
CCN(CC)CC(=O)Oc1ccc(NC(C)=O)cc1,inactive,inactive,inactive,inactive,inactive,inactive,inactive,–,–,–,–,–,–,–,–,–,–,–
C[C@@H]1CCC[C@H](C)N1CCCC(O)(c1ccccc1)c1ccccn1 (stereo partly specified),inactive,–,inactive,inactive,inactive,–,inactive,–,–,–,–,–,–,–,–,–,–,–
CC(=O)/C=C/C=C1/C2CCC(C2)C1(C)C (stereo unspecified),inactive,inactive,inactive,inactive,–,inactive,inactive,–,–,–,–,–,–,–,–,–,–,–
CCCCCCCCCCCC(C)=O,inactive,–,inactive,inactive,inactive,–,inactive,inactive,–,17.2 µM (active),inactive,inactive,inactive,inactive,inactive,inactive,inactive,inactive
CCCCCCC(O)CO (stereo unspecified),inactive,inactive,–,inactive,inactive,inactive,inactive,inactive,inactive,inactive,–,inactive,inactive,inactive,inactive,inactive,inactive,inactive
CC(=O)O[C@@H]1CC2C3CCc4cc(OC(=O)c5ccccc5)ccc4C3CCC2(C)[C@H]1OC(C)=O (stereo partly specified),–,inactive,inactive,inactive,inactive,inactive,–,–,–,–,–,–,–,–,–,–,–,–
Cc1cc2c(cc1CC(=O)c1sccc1S(=O)(=O)Nc1onc(C)c1Cl)OCO2,–,inactive,–,inactive,inactive,–,inactive,–,–,–,–,–,–,–,–,–,–,–
